GRIN3A LBD mod: binders of NR3A ligand-binding domain, primary screen, biophysical, differential scanning fluorimetry, uHTS; Glutamate receptor ionotropic, NMDA 3A (GRIN3A) ligand-binding domain; NR3A LBD differential scanning fluorimetry, Tm shift; 0% = protein alone, 100% = glycine-bound protein; Tm shift relative to glycine control, % at 25 µM; 2.5% of 340,000 active; AID 1259313, 2017;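 active = melting temperature shift of at least 10% of the positive control shift, at one fixed dose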
NadD inh: inhibitors of S. aureus NadD, primary screen, biochemical, colorimetric, uHTS; Nicotinate-nucleotide adenylyltransferase NadD (Staphylococcus aureus N315); purified NadD enzyme, colorimetric absorbance read-out; inhibition, % at 20 µM; 0.78% of 360,000 active; in the data active = inhibition above about 26%
FAS TE block: FAS thioesterase domain inhibitors, primary screen, biochemical, fluorescence intensity, uHTS. recombinant FAS-TE, OMFH fluorogenic substrate, fluorescence endpoint. inhibition, % at 15 µM. 0.67% of 360,000 active. AID 602261, 2012;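 active = compounds whose normalised, plate-corrected inhibition of enzyme fluorescence in the single-dose primary screen is 50% or more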;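 note: 0% = DMSO with enzyme and 100% = substrate without enzyme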
rCAG binder: binders of r(CAG) RNA repeats, primary screen, biochemical, fluorescence | r(CAG) RNA repeat, TO-PRO-1 dye displacement fluorescence | inhibition, % at 3 µM | 1.3% of 370,000 active;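 active = inhibition above the plate cutoff, the mean of all test compounds on that plate plus 3 SD, cut at about 35% in these data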;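 note: 0% = DMSO alone and 100% = 100 µM mitoxantrone as full dye displacement; higher means more dye released from RNA so lower well fluorescence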
rCAG binder conf: small molecules binding CAG repeat RNA – biochemical, fluorescence, confirmation | inhibition, % at 3 µM | AID 652065, 2013 | shares compounds with rCAG binder | 70% of 4,300 active | r(CAG) RNA repeat, TO-PRO-1 dye displacement fluorescence;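 active = inhibition above a per-plate cutoff, the mean inhibition of sample wells plus 3 SD, cut at about 35% in these data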;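 note: loss of TO-PRO-1 fluorescence as compound displaces dye from 1x1 AA loop RNA; 0% = DMSO only wells and 100% = 100 µM mitoxantrone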
dCAG dye counter: displacement of TO-PRO-1 from CAG DNA duplex, counter-screen for rCAG RNA repeat binder project, biochemical, fluorescence, TO-PRO-1 dye, d(CAG) DNA oligo. shares compounds with rCAG binder. d(CAG) DNA oligo TO-PRO-1 dye displacement. inhibition, % at 3 µM. 94% of 4,300 active. AID 652068, 2013;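 active = inhibition above its plate's cutoff, the mean test-well inhibition plus 3 SD, cut at about 4.8% in these data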;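 note: 0% = DNA dye mix with DMSO and 100% = 100 µM mitoxantrone; hits displace the dye from DNA and so lower well fluorescence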
An asterisk follows results filed as active; / = not tested or not shown. Only some compounds are listed: those with a hit (about 4.3% of all), similar ones and a draw of the others.

SMILES	GRIN3A LBD mod	NadD inh	FAS TE block	rCAG binder	rCAG binder conf	dCAG dye counter
N=C1/C(=C\c2ccc(Br)o2)C(=O)N=C2SC(CC(=O)N3CCOCC3)=NN12	-1	1	-3	36*	18	5.1*
Cc1ccc2c(c1)C1CS(=O)(=O)N(Cc3ccccc3)CN1C2 (configuration not stated)	/	/	/	2	/	/
N#CC1=C(N)NC(SCC(=O)Nc2ccccc2)=C(C#N)C12CCCCC2	-1	0	6	7	/	/
Nn1c(Nc2ccccc2)nc2ccccc21	-2	15	-3	0	/	/
Cc1ccccc1S(=O)(=O)N1[C@@H](c2ccc(Br)cc2)C(C(=O)O)=CC[C@H]1c1ccc(Cl)cc1	-10	11	14	88*	84*	57*
N#CC(=C=[N-])C1=C(C#N)C(c2ccccc2F)C([n+]2ccccc2)C(O)(C2CC2)N1 (configuration not stated)	0	8	0	3	/	/
CCOC(=O)c1c(C)[nH]c(C)c1C(=O)CSc1nc2ccccc2c(=O)n1-c1ccc(CC)cc1	2	5	23	2	/	/
CCC(=O)c1ccc(OCC(=O)O)cc1	1	4	-4	0	/	/
COc1ccc(N=C2NC(=O)/C(=C\C=C\c3ccco3)S2)cc1	7	36*	10	44*	33	17*
CCCC(C)C(=O)Nc1cc([N+](=O)[O-])ccc1F (configuration not stated)	0	-3	31	2	/	/
O=C(NC1CCCCN(Cc2ccc(Cl)cc2)C1=O)c1c(F)cccc1F (configuration not stated)	/	/	/	0	/	/
Cc1oc(-c2ccccc2)cc1C(=O)NC(Cc1c[nH]c2ccccc12)C(=O)O (configuration not stated)	-2	1	-2	40*	52*	18*
COc1ccc(OC)c(-c2cc(C(=O)N/N=C/c3ccc(F)cc3)c3ccccc3n2)c1	1	9	34	7	/	/
Nc1ccc(C(=O)N/N=C/c2cn(Cc3ccccc3F)c3ccccc23)cc1	5	5	2	10	/	/
CN(C)C(=O)C[C@H]1CC[C@H]2[C@H](COc3ccc(NC(=O)C4CC4)cc3C(=O)N2C)O1	/	/	/	-1	/	/
COc1ccc(/C=C2\C(=O)ON=C2c2cccc([N+](=O)[O-])c2)cc1	/	/	/	41*	20	6.0*
CC(C)c1nn2c(N)c(/C=C3\C=Nc4ccccc43)c(=O)nc2s1	1	6	-6	40*	41*	10*
CCOC(=O)c1sc(NC(=O)Nc2ccc(F)cc2)nc1C	0	1	-8	47*	34	23*
COc1ccccc1OCC(=O)Nc1ccc2c(c1)C(=O)N(CC1CCCO1)C2=O (configuration not stated)	0	-13	-3	-1	/	/
CCC1CCC(C(=O)NNC(=O)c2cc(-c3ccco3)[nH]n2)CC1 (configuration not stated)	0	-2	-3	46*	4	2
CCOc1cc(CC(=O)N[C@@H](CC(C)C)c2ccccc2N2CCCCC2)ccc1C(=O)O	-4	11	5	47*	36*	9.8*
CCOC(=O)c1sc(NS(=O)(=O)c2cc(C)ccc2C)nc1C	-4	7	-8	44*	32	7.7*
COc1cc(/C=C2\CC/C(=C\c3cc(OC)c(O)c(OC)c3)C2=O)cc(OC)c1O	-17	23	-18	36*	40*	15*
CC1(C(=O)NS(=O)(=O)c2ccccc2Cl)CCN1C(=O)CCc1ccc(Cl)cc1Cl (configuration not stated)	/	-2	-9	47*	36*	7.3*
O=c1oc2ccccc2c(Nc2cccc3ccccc23)c1[N+](=O)[O-]	1	1	-4	42*	45*	12*
CC(C)c1nc(N(C)S(C)(=O)=O)nc(-c2ccc(F)cc2)c1/C=C/[C@H](O)C[C@@H](O)CC(=O)O	/	/	/	3	/	/
O=C(CCCN1C(=O)C(=Cc2ccc3c(c2)OCO3)SC1=S)Nc1ccc(C(=O)O)c(O)c1	/	25	20	77*	78*	45*
CC(Sc1nnnn1-c1ccc(O)cc1)C(=O)NC1CCCCC1C (configuration not stated)	-1	-3	-2	-1	/	/

Screening results from PubChem BioAssay.
